In the library only some 9.4% were active in any assay of this set; here they are far more common.
ELG1 DNA repair: inhibitors of ELG1-dependent DNA repair in HEK293T cells | HEK293T ELG1-luciferase reporter, luminescence, 16 h; DNA damage induced by 5-fluorouridine | Potency, µM (series often up to 46.1 µM), for inactives: at the top dose activity change, negative = inhibition, most hits filed as inhibitors | 330,000 compounds, 2.3% hits; also: % is scaled to controls: 0 for no effect and ±100 for the full control effect; nearly all actives have a fitted effect of over 55% in size
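Luminescence from the luciferase reporter, measured 30 min after ONE-Glo reagent at room temperature, was the read-out. Beforehand, 2,000 cells per well were exposed for 16 hr at 37 °C to 5-fluorouridine together with compound or vehicle.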
ELG1 genotoxic: genotoxicity induction in ELG1-luciferase HEK293T cells; HEK293T ELG1-luciferase reporter, luminescence, 16 h; Potency, µM (doses to about 46 µM), for inactives: at the highest dose activity change, positive = activation, usual class: activators; 330,000 compounds, 1.3% hits; also: % of control where 0% means no effect; nearly all actives have a fitted effect of over 60% in size
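Step 1: seed 2,000 HEK293T ELG1-luciferase cells per well. Step 2: add compound or DMSO, incubate 16 hr at 37 °C. Step 3: ONE-Glo, 30 min at room temperature, read luminescence.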
FLuc counter: counter-screen for miR-21 project: firefly luciferase inhibitors or activators. P08659. purified FLuc, Km substrates, luminescence inhibition. Potency, µM (series often up to 57.5 µM), inactives show at the top dose activity change, negative = inhibition, hits mostly inhibitors. 360,000 compounds, 6.9% hits. AID 588342;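 also: plate controls were vehicle for no effect and reference inhibitor for full effect; nearly all actives have a fitted effect of over 55% in size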
Target sequence (P08659 whole entry, looked up): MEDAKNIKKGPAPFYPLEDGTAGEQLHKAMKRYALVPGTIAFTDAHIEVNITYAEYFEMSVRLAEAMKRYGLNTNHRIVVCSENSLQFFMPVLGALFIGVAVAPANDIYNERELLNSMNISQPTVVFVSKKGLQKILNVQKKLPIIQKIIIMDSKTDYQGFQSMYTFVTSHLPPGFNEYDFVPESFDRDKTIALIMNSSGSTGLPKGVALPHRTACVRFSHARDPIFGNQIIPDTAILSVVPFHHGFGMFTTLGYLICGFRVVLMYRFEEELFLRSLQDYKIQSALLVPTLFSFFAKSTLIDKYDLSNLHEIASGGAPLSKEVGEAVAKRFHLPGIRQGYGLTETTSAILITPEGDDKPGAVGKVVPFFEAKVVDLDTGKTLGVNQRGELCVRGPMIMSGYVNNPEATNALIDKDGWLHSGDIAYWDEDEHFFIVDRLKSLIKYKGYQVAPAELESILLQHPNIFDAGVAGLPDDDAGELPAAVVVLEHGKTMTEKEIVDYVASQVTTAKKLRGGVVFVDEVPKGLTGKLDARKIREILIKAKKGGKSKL
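Purified P. pyralis luciferase, 10 nM final, with Km-level 10 uM D-luciferin and 10 uM ATP in 50 mM Tris acetate pH 7.5, 10 mM Mg acetate, 0.01% Tween-20, 0.05% BSA; 6-point qHTS titration about 60 µM downward; luminescence read.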
Rab9 promoter act: activates the Rab9 promoter. Huh7 Rab9 promoter-luciferase reporter, luminescence, 24 h. 320,000 compounds, 2.8% hits. Potency, µM (doses to about 9.22 µM), for inactives: at the highest dose activation, negative = inhibition, most hits filed as activators; also: % of control where 0% means no effect; nearly all actives have a fitted effect of over 60% in size
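Luminescence read-out: Huh7 cells stably expressing Rab9-luciferase, treated 24 h with compound at 37 °C, then lysed with luciferase reagent for 10 min at ambient before reading.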
NPC1 promoter act: activates the NPC1 promoter; Huh7 NPC1 promoter luciferase reporter, 24 h; Potency, µM (doses to about 9.22 µM), for the others: top-dose activation, hits mostly activators; 320,000 compounds, 2.4% hits; AID 485313; also: % of control where 0% means no effect; nearly all actives have a fitted effect of over 60% in size
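In 1536-well qHTS, Huh7 cells harboring an NPC1 promoter–luciferase construct received compound for 24 h; activation was quantified by luminescence following luciferase reagent addition.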
SMN2 splice enh: SMN2 splice variant enhancement; HEK293 SMN2-luciferase splicing reporter, luminescence, 30-36 h; Potency, µM (series often up to 46.1 µM), for the others: top-dose activity change, positive = activation, most hits filed as activators; 210,000 compounds, 2.8% hits; also: % of control where 0% means no effect; nearly all actives have a fitted effect of over 55% in size
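HEK293 cells carry an SMN2 minigene-luciferase reporter in which exon 7 inclusion puts luciferase in frame. Cells were seeded at 2000 cells/well, attached for 10-12 hours, then exposed to compounds for 30-36 hours at 37C before ONE-Glo luminescence.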
* hit, by the source's call; u = inconclusive; x = no result given. Calls follow the shape of the dose curve; as a rule, active = well fitted curve in the direction sought with a large enough effect; inconclusive = small, poorly fitted or top-dose-only effect, or another doubt; inactive = no such curve, though single readings can be large; an effect the other way counts as inactive or inconclusive. Potency is read from the fitted curve at half-maximal effect.

SMILES	ELG1 DNA repair	ELG1 genotoxic	FLuc counter	Rab9 promoter act	NPC1 promoter act	SMN2 splice enh
O=C(CSc1nnc(NC(=O)c2c(F)cccc2F)s1)Nc1ccc(F)cc1	u	19%	-4%	2.2µM*	u	x
O=C(CSCc1ccccc1Br)N/N=C/c1ccc(OCC(=O)N2CCCCC2)cc1	26µM*	-4%	u	1%	1%	x
Cc1cc(N2CCOCC2)ccc1/C=C1\NC(=O)N(CC(=O)Nc2ccc(F)cc2)C1=O	u	13%	u	u	u	18%
CCc1ccc(C2C(C(=O)Nc3ccc(Cl)cc3)=C(C)Nc3ncnn32)cc1 (centres undefined)	x	x	-6%	x	x	-6%
Cc1ccc2c(Sc3ccc(Cl)cc3)c(C(=O)N3CCC(C)CC3)[nH]c2c1	x	x	-1%	x	x	x
CC1(C)CC(=O)c2cc(OCC(=O)N3CCN(c4ccccc4F)CC3)ccc2O1	-1%	-11%	0%	-4%	2%	-17%
CSc1cccc(NS(=O)(=O)c2ccc3[nH]cc(C(=O)N4CCCC4)c(=O)c3c2)c1	x	x	u	x	x	-6%
Cc1cccc(CSc2cn(CC(=O)N3CCOCC3)c3ccccc23)c1	u	u	15µM*	u	u	u
COc1ccc(Cn2c(O)c(C=Nc3ccc(OC)cc3)c3ccccc3c2=O)cc1	-20%	1%	-2%	-1%	-8%	22%
Cc1ccc(CCNS(=O)(=O)c2ccc3c(c2)C(C(C)C)C(=O)N3)cc1 (centres undefined)	x	x	2%	x	x	x
Nc1c(C(=O)N/N=C/c2ccccc2)cnn1-c1ccccc1	u	u	5.4µM*	0.63µM*	1.1µM*	x
Cc1cc(C(N)=O)c2ccccc2n1	-13%	0%	2%	6%	0%	2%
Oc1ccc(/C=N/Nc2ncc(Br)cn2)c(O)c1	u	15µM*	11µM*	u	u	-23%
COc1ccc(OC)c(S(=O)(=O)Nc2cccc(-c3ccc(N4CCCCC4)nn3)c2)c1	x	x	6µM*	x	x	x
Cc1ccc2c(c1)cc1c(=O)n(CC(=O)N3CCCCC3)nc(C)n12	x	x	-11%	x	x	-5%
O=c1oc2ccccc2c(O)c1/C=C1\C=Nc2ccccc21	-4%	-2%	27µM*	-3%	13%	-13%
COc1ccc(-c2cc(C(=O)Nc3ccc(S(=O)(=O)Nc4ncccn4)cc3)c3ccccc3n2)cc1	u	15%	4.8µM*	3%	4%	x
CCOC(=O)C1CCCN(CC(=O)Nc2c(C(=O)OC)[nH]c3ccc(Cl)cc23)C1 (centres undefined)	21µM*	-18%	3%	-2%	-1%	25%
Cc1cccc(Nc2nnc(SCC(=O)NC3CCCc4ccccc43)s2)c1 (centres undefined)	u	-8%	6µM*	-2%	-6%	-36%
CS(=O)(=O)N1CCc2cc(-c3csc(NC(=O)C(c4ccccc4)c4ccccc4)n3)ccc21	10%	-2%	0%	-7%	-1%	7%
Cc1nnsc1C(=O)NC1CCCc2c1cnn2-c1ccc(C(C)(C)C)cc1 (centres undefined)	2%	3%	u	-39%	-44%	x
COc1cccc(C(=O)NCCn2ccc3ccccc32)c1	u	u	19µM*	4µM*	2.8µM*	7.9µM*
COc1ccc(-c2csc3ncnc(N4CCN(c5cccc(Cl)c5)CC4)c23)cc1	u	-21%	4%	-2%	-3%	x
O=C(N/N=C/c1ccc(F)cc1)c1ccc(Br)cc1	u	14%	9.5µM*	27%	23%	7%
Cc1ccc(CNc2ccc(-c3nc(C(C)C)no3)cc2[N+](=O)[O-])cc1	x	x	-1%	x	x	x
Cc1ccc2c(c1)c(=O)c1ccccc1n2CCCC(=O)Nc1c(F)cccc1F	x	x	-11%	x	x	3%
O=S(=O)(CCc1ccccc1)c1nnnn1-c1ccccc1	x	x	x	x	x	2%
COc1ccc(-c2ccc(-c3nnn(CC(C)=O)n3)cc2)cc1	u	7%	u	1.6µM*	2.5µM*	u
CC1(C)CNc2cc([N+](=O)[O-])ccc2S1	u	u	27µM*	u	u	14%
